Source: PubChem BioAssay AID1159580 (chemical genetic matrix, 2015)
In all, about 5,500 compounds went through this assay and about 2,000 (36%) were called active. About 18% were inconclusive and are not listed. Cut-off read from the data, not from the text of the source: active = normalized growth mostly below about 0.91 (no sharp cut-off); inconclusive = no clear call, values can overlap the other calls; inactive = mostly above about 0.92. This is one part of the list.

Experiment: chemical genetic growth profiling, strain panel (AID 1159580);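 note: tested at 20 µM; growth read once vehicle control cultures reached saturation at 30 °C; 1 = growth at the plate median or of vehicle wells; lower values mean less growth of the strain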
Details: growth OD
[1] = S. cerevisiae deletion strains, locus YAL013W, strain DEP1, active compounds read low
[2] = S. cerevisiae deletion strains, locus YDR150W, strain NUM1, active compounds read low
[3] = S. cerevisiae deletion strains, locus YJR075W, strain HOC1, active compounds read low
[4] = S. cerevisiae deletion strains, locus YMR263W, strain SAP30, active compounds read low
[5] = S. cerevisiae deletion strains, locus YNL153C, strain GIM3, active compounds read low
[6] = S. cerevisiae deletion strains, locus YPL241C, strain CIN2, active compounds read low

Measured: normalized growth

CC1Cc2cc3c(cc2C(c2ccc(N)cc2)=NN1)OCO3 (centres undefined)
inactive: [1] 0.958 | S. cerevisiae deletion strains, locus YAL040C, strain CLN3, active compounds read low 0.946 | S. cerevisiae deletion strains, locus YCL061C, strain MRC1 (second series), active compounds read low 0.991 | [2] 0.995 | S. cerevisiae deletion strains, locus YDR363W, strain ESC2, active compounds read low 0.989 | S. cerevisiae deletion strains, locus YER002W, strain NOP16, active compounds read low 0.991 | [3] 0.97 | [4] 0.982 | [5] 0.979 | S. cerevisiae deletion strains, locus YNL175C, strain NOP13, active compounds read low 0.996 | S. cerevisiae deletion strains, locus YNL197C, strain WHI3, active compounds read low 0.999 | S. cerevisiae deletion strains, locus YNL224C, strain SQS1, active compounds read low 0.996 | [6] 0.986

CCCSP(=O)(OCC)SCCC
inactive: [1] 1.01 | S. cerevisiae deletion strains, locus YBR021W, strain FUR4, active compounds read low 1 | S. cerevisiae deletion strains, locus YBR229C, strain ROT2, active compounds read low 1.02 | S. cerevisiae deletion strains, locus YCL029C, strain bik1, active compounds read low 0.988 | S. cerevisiae deletion strains, locus YDL035C, strain GPR1, active compounds read low 1.02 | S. cerevisiae deletion strains, locus YDL074C, strain BRE1, active compounds read low 1.07 | S. cerevisiae deletion strains, locus YDL101C, strain DUN1, active compounds read low 1.02 | S. cerevisiae deletion strains, locus YDL134C, strain PPH21, active compounds read low 1.02 | S. cerevisiae deletion strains, locus YDL185W, strain tfp1, active compounds read low 0.984 | S. cerevisiae deletion strains, locus YDL192W, strain arf1, active compounds read low 0.988 | S. cerevisiae deletion strains, locus YDR101C, strain arx1, active compounds read low 0.99 | [2] 1.02 | S. cerevisiae deletion strains, locus YDR162C, strain NBP2, active compounds read low 1.02 | S. cerevisiae deletion strains, locus YDR318W, strain mcm21, active compounds read low 0.995 | S. cerevisiae deletion strains, locus YDR388W, active compounds read low 0.995 | S. cerevisiae deletion strains, locus YDR502C, strain sam2, active compounds read low 0.996 | S. cerevisiae deletion strains, locus YEL061C, strain CIN8, active compounds read low 1.02 | S. cerevisiae deletion strains, locus YER110C, active compounds read low 0.983 | S. cerevisiae deletion strains, locus YER155C, strain BEM2, active compounds read low 1.03 | S. cerevisiae deletion strains, locus YER167W, strain BCK2, active compounds read low 0.994 | S. cerevisiae deletion strains, locus YGL078C, strain dbp3, active compounds read low 0.964 | S. cerevisiae deletion strains, locus YGL086W, strain mad1, active compounds read low 0.994 | S. cerevisiae deletion strains, locus YGL248W, strain PDE1, active compounds read low 1.03 | S. cerevisiae deletion strains, locus YGR078C, strain PAC10, active compounds read low 1.02 | S. cerevisiae deletion strains, locus YGR135W, strain pre9, active compounds read low 0.98 | S. cerevisiae deletion strains, locus YGR229C, strain SMI1, active compounds read low 1.03 | S. cerevisiae deletion strains, locus YGR252W, strain gcn5, active compounds read low 0.927 | S. cerevisiae deletion strains, locus YHR030C, strain SLT2, active compounds read low 1.02 | S. cerevisiae deletion strains, locus YHR079C, strain IRE1 (second series), active compounds read low 0.982 | S. cerevisiae deletion strains, locus YHR094C, strain hxt1, active compounds read low 0.978 | S. cerevisiae deletion strains, locus YHR129C, strain ARP1, active compounds read low 1.02 | S. cerevisiae deletion strains, locus YHR200W, strain rpn10, active compounds read low 0.982 | S. cerevisiae deletion strains, locus YIL066C, strain RNR3, active compounds read low 1.03 | S. cerevisiae deletion strains, locus YIL073C, strain SPO22, active compounds read low 0.996 | S. cerevisiae deletion strains, locus YIL125W, strain kgd1, active compounds read low 0.987 | S. cerevisiae deletion strains, locus YIR030C, strain dcg1, active compounds read low 0.976 | S. cerevisiae deletion strains, locus YJL095W, strain BCK1, active compounds read low 1.04 | S. cerevisiae deletion strains, locus YJL134W, strain LCB3, active compounds read low 1.01 | S. cerevisiae deletion strains, locus YJL168C, strain set2, active compounds read low 0.981 | S. cerevisiae deletion strains, locus YJL187C, strain SWE1 (second series), active compounds read low 1.01 | S. cerevisiae deletion strains, locus YJR043C, strain POL32, active compounds read low 1.02 | [3] 1.03 | S. cerevisiae deletion strains, locus YKL009W, strain mrt4, active compounds read low 1.01 | S. cerevisiae deletion strains, locus YKL068W, active compounds read low 0.996 | S. cerevisiae deletion strains, locus YKL085W, strain MDH1 (second series), active compounds read low 0.99 | S. cerevisiae deletion strains, locus YKL085W, strain MDH1, active compounds read low 0.99 | S. cerevisiae deletion strains, locus YKL190W, strain CNB1, active compounds read low 1 | S. cerevisiae deletion strains, locus YKR001C, strain vps1, active compounds read low 0.982 | S. cerevisiae deletion strains, locus YLR039C, strain RIC1, active compounds read low 1.02 | S. cerevisiae deletion strains, locus YLR058C, strain SHM2, active compounds read low 1.01 | S. cerevisiae deletion strains, locus YLR102C, strain apc9, active compounds read low 0.977 | S. cerevisiae deletion strains, locus YLR262C, strain YPT6, active compounds read low 1.02 | S. cerevisiae deletion strains, locus YLR268W, strain sec22, active compounds read low 0.994 | S. cerevisiae deletion strains, locus YLR330W, strain CHS5, active compounds read low 1.02 | S. cerevisiae deletion strains, locus YLR342W, strain FKS1 (second series), active compounds read low 0.995 | S. cerevisiae deletion strains, locus YLR371W, strain rom2, active compounds read low 0.981 | S. cerevisiae deletion strains, locus YLR418C, strain cdc73, active compounds read low 0.999 | S. cerevisiae deletion strains, locus YML016C, strain PPZ1, active compounds read low 1.02 | S. cerevisiae deletion strains, locus YML032C, strain rad52, active compounds read low 0.983 | S. cerevisiae deletion strains, locus YML124C, strain tub3, active compounds read low 0.989 | S. cerevisiae deletion strains, locus YMR078C, strain ctf18, active compounds read low 0.983 | S. cerevisiae deletion strains, locus YMR223W, strain ubp8, active compounds read low 0.974 | [4] 1.03 | S. cerevisiae deletion strains, locus YMR307W, strain GAS1, active compounds read low 1.01 | S. cerevisiae deletion strains, locus YNL067W, strain RPL9B, active compounds read low 1.02 | S. cerevisiae deletion strains, locus YNL128W, strain TEP1, active compounds read low 1.03 | [5] 1.02 | S. cerevisiae deletion strains, locus YNL233W, strain BNI4, active compounds read low 1.01 | S. cerevisiae deletion strains, locus YNL250W, strain rad50, active compounds read low 0.984 | S. cerevisiae deletion strains, locus YNL271C, strain bni1, active compounds read low 0.974 | S. cerevisiae deletion strains, locus YNL298W, strain CLA4, active compounds read low 0.977 | S. cerevisiae deletion strains, locus YNL307C, strain MCK1, active compounds read low 0.979 | S. cerevisiae deletion strains, locus YNL322C, strain KRE1, active compounds read low 1.01 | S. cerevisiae deletion strains, locus YNR052C, strain pop2, active compounds read low 0.971 | S. cerevisiae deletion strains, locus YOL006C, strain TOP1, active compounds read low 1.05 | S. cerevisiae deletion strains, locus YOL012C, strain htz1 0.903 | S. cerevisiae deletion strains, locus YOL147C, strain pex11, active compounds read low 0.991 | S. cerevisiae deletion strains, locus YOR061W, strain CKA2, active compounds read low 1.01 | S. cerevisiae deletion strains, locus YOR069W, strain VPS5, active compounds read low 1.01 | S. cerevisiae deletion strains, locus YOR136W, strain idh2, active compounds read low 0.998 | S. cerevisiae deletion strains, locus YOR144C, strain elg1, active compounds read low 0.999 | S. cerevisiae deletion strains, locus YOR184W, strain ser1, active compounds read low 0.975 | S. cerevisiae deletion strains, locus YOR316C, strain cot1, active compounds read low 0.99 | S. cerevisiae deletion strains, locus YPL055C, strain LGE1, active compounds read low 1.03 | [6] 1.01 | S. cerevisiae deletion strains, locus YPR119W, strain clb2, active compounds read low 0.985 | S. cerevisiae deletion strains, locus YPR141C, strain kar3, active compounds read low 0.987 | S. cerevisiae deletion strains, locus YPR163C, strain tif3, active compounds read low 0.986 | S. cerevisiae deletion strains, locus YPR167C, strain met16, active compounds read low 0.985 | S. cerevisiae deletion strains, strain wtn01, active compounds read low 0.987 | S. cerevisiae strains, strain wild type, active compounds read low 1.02
